# Source: PubChem BioAssay (NMMLSC)
# RGS8-Gao reg = modulates binding of RGS8 to human Galphao | multiplexed bead flow cytometry; actives lie on both sides | P09471 | response (percent of control binding), % at 10 µM | 220,000 tested, 0.34% active | AID 1423; in the data active = response below about 60% or above about 140%; inactive = in between;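 also: Galphao activated as the GDP aluminium fluoride complex binding bead-coupled RGS8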
# Target sequence (P09471 whole entry, looked up): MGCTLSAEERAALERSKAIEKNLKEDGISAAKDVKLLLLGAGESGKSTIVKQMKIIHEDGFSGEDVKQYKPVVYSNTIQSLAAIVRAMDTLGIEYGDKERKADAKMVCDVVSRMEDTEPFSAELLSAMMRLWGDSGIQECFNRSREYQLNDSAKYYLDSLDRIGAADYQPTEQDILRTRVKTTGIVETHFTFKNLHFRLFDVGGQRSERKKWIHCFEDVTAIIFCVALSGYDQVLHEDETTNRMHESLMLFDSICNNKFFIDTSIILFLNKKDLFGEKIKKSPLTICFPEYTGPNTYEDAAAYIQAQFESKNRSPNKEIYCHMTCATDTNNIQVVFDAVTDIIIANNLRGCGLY
# RGS4-Gao reg = human RGS4-Galphao interaction regulation; P09471; Multiplexed bead flow cytometry, RGS4-Galphao binding; actives lie on both sides; binding response (% of control), % at 10 µM; 220,000 tested, 0.33% active; in the data active = binding response below about 49% or above about 150%; inactive = in between;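 also: fluorescent Galphao activated with aluminum fluoride binding bead-coupled RGS4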
# RGS16-Gao = regulators of human RGS16-Galphao interaction | 220,000 tested, 0.38% active | binding response (% of control), % at 10 µM | bead-based flow cytometry RGS16-Galphao binding, fluorescence; actives lie on both sides;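 also: Galphao activated by GDP with aluminum fluoride before binding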
# GSH fluor = GSH bead compound fluorescence profile; GSH beads flow cytometry, compound fluorescence 488/530 nm; hits give high values; fluorescence (KMESF) at 10 µM; 190,000 tested, 0.25% active; AID 1776; in the data active = fluorescence above about 89;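 also: glutathione beads carrying GST-tagged Bcl family fusion proteins plus one bare bead set; values are compound well signal with DMSO vehicle wells as background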
# Avidin bead fluor = compound fluoresces at 488/530 nm on avidin beads; compound fluorescence 488/530 nm, flow cytometry; hits give high values; fluorescence (KMESF) at 10 µM; 220,000 tested, 0.38% active; in the data active = fluorescence above about 47
# RGS7-Gao = human RGS7-Galphao interaction regulation; Multiplexed bead flow cytometry, RGS7-Galphao binding; actives lie on both sides; binding response (% of control), % at 10 µM; 220,000 tested, 0.35% active; in the data active = binding response below about 49% or above about 150%; inconclusive = no clear call, values can overlap the other calls; inactive = in between;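 also: fluorescent Galphao held in activated GDP-AlF4 state binding bead-coupled RGS7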
# RGS4-Gao HTS = regulators of human RGS4-Galphao interaction; shares compounds with RGS16-Gao; multiplexed bead flow cytometry, RGS–Galpha-o binding; RGS4–Galpha-o binding response, % at 10 µM; 1,600 tested, 99% active; AID 1504;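 also: fluorescently labeled Galpha-o bound to GDP with aluminium fluoride binding biotinylated RGS beads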
# Target sequence (P09471 whole entry, looked up): as above
# Target sequence (P49798 whole entry, looked up): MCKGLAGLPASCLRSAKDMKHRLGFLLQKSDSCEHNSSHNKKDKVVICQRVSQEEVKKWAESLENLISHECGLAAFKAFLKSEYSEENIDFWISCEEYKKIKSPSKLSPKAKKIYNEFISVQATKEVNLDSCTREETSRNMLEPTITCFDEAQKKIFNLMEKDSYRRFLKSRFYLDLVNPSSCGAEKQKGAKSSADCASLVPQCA
# Biotin-avidin = interferes with biotinylated probe binding to avidin beads. inhibition, % at 10 µM. AID 1783. shares compounds with RGS16-Gao. 1,700 tested, under 10 active. streptavidin beads, fluorescein-biotin binding, flow cytometry;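 active = inhibition above 50%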;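 also: median green fluorescence of gated singlet beads compared with DMSO control wells; 0% = DMSO wells and 100% = complete loss of bead fluorescence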
# RGS8-Gao single = confirmation of regulators of human RGS8-Galphao interaction; shares compounds with RGS16-Gao; bead-based flow cytometry RGS8-Galphao binding, fluorescence; actives lie on both sides; binding response (% of control), % at 10 µM; 1,700 tested, 3% active; AID 1836; in the data active = binding response below about 72% or above about 130%; inactive = in between;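 also: Galphao activated as GDP AlF4 complex before binding bead RGS8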
# RGS7-Gao confirm = confirmation of regulators of human RGS7-Galphao interaction; bead-based flow cytometry RGS7-Galphao binding; actives lie on both sides; shares compounds with RGS16-Gao; AID 1837; response (percent of control binding), % at 10 µM; 1,700 tested, 7.8% active; in the data active = response below about 75% or above about 130%; inactive = in between;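 also: fluorescent Galphao activated with GDP and aluminum fluoride binding bead-coupled RGS7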
# RGS16-Gao conf = confirmation of regulators of human RGS16-Galphao interaction; bead-based flow cytometry, RGS16-Galphao binding; actives lie on both sides; 1,700 tested, 4% active; shares compounds with RGS16-Gao; response (% of control binding), % at 10 µM; in the data active = response below about 74% or above about 130%; inactive = in between;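 also: Galphao activated as the GDP aluminium fluoride complex binding bead-coupled RGS16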
# RGS4-Gao confirm = confirmation of regulators of human RGS4-Galphao interaction; binding response (% of control), % at 10 µM; shares compounds with RGS16-Gao; AID 1840; 1,700 tested, 4% active; RGS4-Galphao binding, multiplexed bead flow cytometry; actives lie on both sides; in the data active = binding response below about 74% or above about 130%; inactive = in between
# RGS19-Gao conf = RGS19-Galphao interaction regulation, single point confirmation | response (percent of control binding), % at 10 µM | AID 1841 | bead-based flow cytometry RGS19-Galphao binding; actives lie on both sides | shares compounds with RGS16-Gao | 1,700 tested, 5% active; in the data active = response below about 50% or above about 160%; inactive = in between;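 also: 100% = no compound control and 0% = blank background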
# An asterisk follows results filed as active; i = inactive; ? = inconclusive; . = not tested or not shown; + = active, no number; [ ] = another dose, or the depositor's remark. The list is not random: actives were taken first. Their share in the collection is about 1.2%. Unless noted, no rule for the calls is given here.
SMILES,RGS8-Gao reg,RGS4-Gao reg,RGS16-Gao,GSH fluor,Avidin bead fluor,RGS7-Gao,RGS4-Gao HTS,Biotin-avidin,RGS8-Gao single,RGS7-Gao confirm,RGS16-Gao conf,RGS4-Gao confirm,RGS19-Gao conf
O=C(C1CCN(S(=O)(=O)c2cccc3cccnc23)CC1)N1CCN(c2ccccc2)CC1,122,105,189,12,3,100,.,.,.,.,.,.,.
CCOC(=O)/C=C(\C)Sc1cc(O)c2ccccc2c1O,50*,81,11*,.,0,?,81*,.,.,.,.,.,.
NS(=O)(=O)c1cccnc1Nc1c(Cl)cccc1Cl,128,208*[activator],213*[activator],202*,108*,179*[activator],.,0,104,108,106,106,103
Cc1nc2c(sc3nc(N4CCOCC4)c4c(c32)CC(C)(C)OC4)c(-c2ccc(Cl)cc2)c1C(=O)O,104,102,108,.,5,?,.,.,.,.,.,.,.
Cc1ccc(NC(=O)Nc2ccccc2CC[N+](=O)[O-])cc1,149*[activator],117,270,10,21,118,117*,0,103,101,102,102,94
CCCc1nnc(SCc2ccc(C(=O)OC)o2)n1N,107,105,113,9,28,101,.,.,.,.,.,.,.
CC(=O)N1N=C(c2ccc(C)cc2)OC1c1cccnc1 (stereo unspecified),100,97,100,19,8,101,.,.,.,.,.,.,.
O=C(CNC(=O)c1ccccc1)Nc1cccc(C(F)(F)F)c1,193*[activator],762*[activator],+[activator],211*,560*,845*[activator],.,3,95,72*,85,83,64
CCOC(=O)C1CCN(c2nc3ccccc3n2CC(=O)c2ccccc2)CC1,104,99,101,10,22,98,.,.,.,.,.,.,.
Cc1cc(C(C)(C)C)cc(C)c1Cn1c2[n+](c3ccc(C(F)(F)F)cc31)CCCCC2,102,102,105,15,8,102,.,.,.,.,.,.,.
CCn1ncc(Br)c1C(=O)Nc1ccc2c(c1)OCCO2,103,102,101,16,8,?,.,.,.,.,.,.,.
CCCn1c(SCC(=O)N2CCCC2)nc2c1c(=O)n(C)c(=O)n2C,93,157*[activator],107,9,77*,188*[activator],.,-1,100,95,97,97,97
COc1ccc(/C(C)=N/OCC(=O)N2CC3(C)CC2CC(C)(C)C3)cc1 (stereo unspecified),282*[activator],304*[activator],-45,13,1,276*[activator],.,0,107,109,113,109,124
COc1ccc(C)cc1-n1nnnc1SCC1CCCO1 (stereo unspecified),16*,26*,17*,24,2,21*,.,-2,108,108,108,106,118
Cc1ccc(Nc2nc(N)nc(CN3CCN(Cc4ccc5c(c4)OCO5)CC3)n2)cc1Cl,75,-9.2*,-170,20,7,45*,.,1,101,99,101,102,103
COC(=O)c1cc(NC(=O)c2cccc(C(F)(F)F)c2)c(=O)oc1C,102,103,103,19,11,?,.,.,.,.,.,.,.
NC(=O)[C@@H]1CCCCNc2c(I)cc([N+](=O)[O-])cc2C(=O)N[C@@H](CCC(=O)O)C(=O)N[C@@H](CO)C(=O)N1,102,101,105,18,12,100,.,.,.,.,.,.,.
Cc1c(Br)c([N+](=O)[O-])nn1CC(=O)N1CCc2ccccc2C1,75,97,24*,6,1,99,97*,-1,102,97,97,100,90
O=C(Nc1ccc2c(c1)OCCO2)c1coc2ccccc2c1=O,99,102,99,11,7,97,.,.,.,.,.,.,.
CCN(CC)S(=O)(=O)c1ccc(NC(=O)C(OC)c2ccccc2)cc1 (stereo unspecified),.,.,.,37,.,.,.,-1,100,93,99,99,97
OC(CN1CCCCC1)Cn1c(C(F)(F)F)nc2ccccc21 (stereo unspecified),103,98,100,17,40,99,.,.,.,.,.,.,.
CCCS(=O)(=O)N1CCCC(C(=O)NCCCN2CCN(c3cccc(Cl)c3)CC2)C1 (stereo unspecified),146*[activator],295*[activator],668,29,150*,234*[activator],.,1,97,92,90,92,59
Cc1ccc(C(=O)NCC(=O)Nc2cccc(C(F)(F)F)c2)cc1,100,98,101,14,21,98,.,.,.,.,.,.,.
O=C(COc1ccccc1)N1CCN(S(=O)(=O)c2ccc(Cl)cc2)CC1,98,99,95,11,22,100,.,.,.,.,.,.,.
CCOC(=O)CSc1nc2ccccc2c(=O)n1CC1CCCO1 (stereo unspecified),57*,71,7,15,4,72,71*,0,101,100,100,101,95
SMILES,RGS8-Gao reg,RGS4-Gao reg,RGS16-Gao,GSH fluor,Avidin bead fluor,RGS7-Gao,RGS4-Gao HTS,Biotin-avidin,RGS8-Gao single,RGS7-Gao confirm,RGS16-Gao conf,RGS4-Gao confirm,RGS19-Gao conf
N#Cc1nc(COc2ccc(Br)cc2)oc1NCCN1CCOCC1,143*[activator],140,121,16,7,133,140*,3,98,101,99,98,95
C/C(CC(=O)Nc1ccc2c(c1)OCO2)=N\NC(=O)C(c1ccccc1)c1ccccc1,67,87,15*,13,1,86,87*,0,107,104,108,102,108
Cc1ccc(C(C)C)c(OCCNC(=S)Nc2cccc3ccccc23)c1,101,104,104,35,7,105,.,.,.,.,.,.,.
COCCCNC(=O)c1ccc(N2CCOCC2)c(NS(=O)(=O)c2ccc(OC)cc2)c1,.,.,.,27,.,.,.,1,102,103,101,103,97
CCCC(=O)NC(=S)Nc1cccc(C(C)=O)c1,145*[activator],114,326,36,14,119,114*,1,100,100,100,100,98
Cc1ccc(CN2CCSc3ccc(C(=O)NCc4ccccn4)cc32)cc1,98,102,107,9,11,104,.,.,.,.,.,.,.
CCCn1c(=O)c(Br)cn(-c2ccccc2C)c1=O,100,102,97,.,33,?,.,.,.,.,.,.,.
